Experiments:
Conditions in all cases: concentration: 1 μM, replicates: in singlicate; n = 1
SNARK = system: T1, SNARK
T1 construct: gene NUAK2

SNRK = system: SNRK
SRC = system: SRC
SRMS = system: SRMS
SRPK1 = system: SRPK1
SRPK2 = system: SRPK2
SRPK3 = system: SRPK3
STK16 = system: STK16
STK33 = system: STK33
STK35 = system: STK35
STK36 = system: STK36
STK39 = system: STK39
SYK = system: SYK
SgK110 = system: SgK110
TAK1 = system: T2, TAK1
T2 construct: gene MAP3K7

TAOK1 = system: TAOK1
TAOK2 = system: TAOK2
TAOK3 = system: TAOK3
TBK1 = system: TBK1
TEC = system: TEC
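Also: KINOMEscan kinase panel screen.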

Row | SMILES | %Inh (SNARK) | %Inh (SNRK) | %Inh (SRC) | %Inh (SRMS) | %Inh (SRPK1) | %Inh (SRPK2) | %Inh (SRPK3) | %Inh (STK16) | %Inh (STK33) | %Inh (STK35) | %Inh (STK36) | %Inh (STK39) | %Inh (SYK) | %Inh (SgK110) | %Inh (TAK1) | %Inh (TAOK1) | %Inh (TAOK2) | %Inh (TAOK3) | %Inh (TBK1) | %Inh (TEC)
1 | Cl.NC(=O)c1cccc(Nc2nccc(Nc3ccc(Oc4c(Cl)cccc4Cl)c(Cl)c3)n2)c1 [GW659009] | 1% | 5% | 18% | 19% | 37% | 0% | 6% | 35% | 0% | 0% | 0% | 0% | 0% | 0% | 1% | 9% | 0% | 8% | 0% | 0%
2 | CCCCc1nn2ncccc2c1-c1ccnc(Nc2ccc(N3CCN(C)CC3)cc2)n1 [GW684941] | 90.2% | 0% | 98.8% | 0% | 63% | 6% | 26% | 86% | 39% | 0% | 91.4% | 33% | 0% | 10% | 4% | 37% | 47% | 42% | 11% | 0%
3 | Cl.c1ccc(-c2ccc3c(Nc4ccc5[nH]ccc5c4)ccnc3c2)nc1 [GW440138] | 4% | 0% | 60% | 0% | 38% | 22% | 0% | 0% | 0% | 0% | 0% | 0% | 0% | 0% | 0% | 0% | 0% | 0% | 12% | 0%
4 | COc1ccc(-c2coc3ccc(-c4nnc(SCc5ccc(OC)c(C(F)(F)F)c5)o4)cc23)cc1 | 35% | 21% | 4% | 0% | 8% | 0% | 0% | 17% | 7% | 0% | 29% | 0% | 0% | 4% | 0% | 0% | 0% | 0% | 11% | 18%
5 | CN1CCN(CCCNc2nccc(-c3c(-c4ccc(F)cc4)nn4cc(C(F)(F)F)ccc34)n2)CC1 [GW621581] | 0% | 0% | 14% | 0% | 26% | 0% | 16% | 0% | 0% | 60% | 97.6% | 3% | 10% | 0% | 0% | 4% | 0% | 8% | 0% | 0%
6 | CN1CCN(Cc2cccc(-c3ccc4c(Nc5ccc(Oc6ccccc6)cc5)ccnc4c3)c2)CC1 [GW578342] | 0% | 0% | 34% | 97.1% | 69% | 20% | 0% | 2% | 13% | 70% | 0% | 6% | 0% | 6% | 13% | 0% | 0% | 0% | 16% | 70%
7 | CCn1c(-c2nonc2N)nc2c(C#CC(C)(C)O)ncc(OCCCCN)c21.O=C(O)C(F)(F)F.O=C(O)C(F)(F)F [GSK507274] | 94.7% | 19% | 0% | 0% | 0% | 42% | 18% | 0% | 0% | 0% | 0% | 11% | 4% | 0% | 0% | 40% | 8% | 0% | 31% | 0%
8 | Cn1cc(-c2ccc3c(c2)CCN3C(=O)Cc2cccc(F)c2)c2c(N)ncnc21 [GSK2603358] | 10% | 0% | 4% | 0% | 0% | 0% | 9% | 13% | 0% | 0% | 0% | 12% | 18% | 0% | 30% | 0% | 0% | 0% | 19% | 8%
9 | COC(=O)Nc1nc2ccc(Oc3ccc(NC(=O)Nc4cc(C(F)(F)F)ccc4F)cc3)cc2n1C.Cl [GW692089] | 17% | 0% | 0% | 0% | 26% | 57% | 5% | 0% | 30% | 0% | 22% | 0% | 52% | 0% | 38% | 0% | 0% | 0% | 0% | 0%
10 | CC(C)(C)c1ccc2nccc(Nc3cccc(O)c3)c2c1 [GW856795] | 0% | 0% | 96.7% | 0% | 0% | 9% | 20% | 0% | 0% | 0% | 0% | 14% | 0% | 0% | 23% | 100% | 0% | 59% | 14% | 12%
